These results are taken from PubChem BioAssay (NCI).

Test systems include NCI-H23 lung; NCI-H226 lung; HOP-62 NSCLC; NCI-H460 lung; HOP-92 NSCLC; NCI-H522 lung; A549/ATCC NSCLC; 786-0 renal; COLO 205 colon; DU-145 prostate; K-562 leukemia; MALME-3M melanoma; MDA-MB-231 breast; RXF 393 renal; SF-268 CNS; SF-295 CNS; SF-539 CNS; UACC-257 melanoma; M14 melanoma.
Assay in all cases: NCI-60 one-dose screen, 48 h (100 = growth as untreated, 0 = no growth, -100 = all killed)
Holding throughout (conditions): 10 µM unless noted

Compounds without any hit were thinned out: in the full panel of roughly 83,000, 20% have a hit.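 96-well plates, one dose, 48 hours. Percent growth reported; active if below 10.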 Values without a mark were called inactive. Active and inactive are the calls of the source.

With `Cc1ccc2c(c1)sc1nc(-c3c[nH]c4ccccc34)c(Nc3ccccc3)n12`, the growth in the assay with NCI-H23 lung was 98.4%; in the assay on NCI-H226 lung, 98.6%; in the assay on HOP-62 NSCLC, 96.1%; in the assay on NCI-H460 lung it was 101%; in the assay with HOP-92 NSCLC it was 101%; with NCI-H522 lung, 90.6%. The growth with A549/ATCC NSCLC was 101%; in the assay with 786-0 renal it was 105%; in the assay with COLO 205 colon, 107%; in the assay on DU-145 prostate, 108%; in the assay with K-562 leukemia it was 94.4%; in the assay on MALME-3M melanoma it was 101%. Besides, the growth with MDA-MB-231 breast is 93%; with RXF 393 renal, 111%; in the assay with SF-268 CNS, 101%; in the assay on SF-295 CNS it was 100%; in the assay on SF-539 CNS it was 97.2%; in the assay on UACC-257 melanoma it was 105%. For the same molecule, the growth in the assay on M14 melanoma is 107%.
Take `Fc1cc2[nH]ncc2c2c3c(c(-c4cn[nH]c4C(F)(F)F)nc12)CCCC3`: the growth in the assay on NCI-H23 lung was -12.2% (active); with NCI-H226 lung it was 6.19% (active); in the assay on HOP-62 NSCLC it was -1.79% (active); in the assay on NCI-H460 lung, 2.41% (active); with HOP-92 NSCLC, -71% (active); with NCI-H522 lung it was -24.2% (active). For the same molecule, the growth in the assay on A549/ATCC NSCLC is 2.17% (active); in the assay on 786-0 renal it was 1.39% (active); with COLO 205 colon, -45.6% (active); with DU-145 prostate, 5.47% (active); with K-562 leukemia, -34.5% (active); in the assay on MALME-3M melanoma it was 10.5%. The growth is 7.95% (active) in the assay on MDA-MB-231 breast; -56.2% (active) in the assay with RXF 393 renal; 0.494% (active) in the assay on SF-268 CNS; 5.61% (active) in the assay with SF-295 CNS; -66.9% (active) in the assay on SF-539 CNS; 2.49% (active) in the assay with UACC-257 melanoma. In addition, the growth in the assay with M14 melanoma is -2.16% (active).
Turning to `Cc1nc2ccccc2c(/C=C/c2ccc(F)cc2)c1C(=O)/C=C/c1ccccc1`, the growth in the assay with NCI-H23 lung was 20.7%; in the assay on NCI-H226 lung it was 50.6%; in the assay with NCI-H460 lung it was -41.9% (active); in the assay with HOP-92 NSCLC it was 50.6%; in the assay with NCI-H522 lung, 5.78% (active); in the assay on A549/ATCC NSCLC, 25%. The growth is 24.1% with 786-0 renal; 10.5% with COLO 205 colon; 10.2% with DU-145 prostate; 6.31% (active) with K-562 leukemia; 31.1% in the assay with MALME-3M melanoma; 22.4% in the assay with MDA-MB-231 breast. The growth in the assay with RXF 393 renal was -3.77% (active); in the assay on SF-268 CNS, 37.9%; in the assay on SF-295 CNS, 32.5%; in the assay on SF-539 CNS, 1.11% (active); in the assay with UACC-257 melanoma, 7.87% (active); in the assay on M14 melanoma, 12.4%.
As for `Cc1nn(-c2ccc([N+](=O)[O-])cc2)c2ncnc(N/N=C/c3ccccc3O)c12`, the growth with NCI-H23 lung was 15.3%; in the assay on NCI-H226 lung, 35%; in the assay with HOP-62 NSCLC it was -2.87% (active); in the assay on NCI-H460 lung it was 0.666% (active); with HOP-92 NSCLC, 36.6%; in the assay on NCI-H522 lung, 0.557% (active). For the same molecule, the growth is 13% in the assay with A549/ATCC NSCLC; 3.2% (active) in the assay on 786-0 renal; 1.21% (active) in the assay on COLO 205 colon; 20.7% in the assay with DU-145 prostate; 11.2% with K-562 leukemia; 2.12% (active) with MALME-3M melanoma. Besides, the growth was 29% with MDA-MB-231 breast; 15.7% in the assay on RXF 393 renal; 9.25% (active) in the assay with SF-268 CNS; 12.6% in the assay with SF-295 CNS; 7.49% (active) in the assay with SF-539 CNS; 13.2% in the assay with UACC-257 melanoma. For the same molecule, the growth in the assay with M14 melanoma is -17.7% (active).
`Clc1ccc(-c2nc(C(Cl)Cl)nc3cc(-c4ccccc4)nn23)cc1`: the growth was -3.66% (active) with NCI-H23 lung; 84.6% with NCI-H226 lung; 14.6% in the assay with HOP-62 NSCLC; -54.6% (active) with NCI-H460 lung; 49.4% with HOP-92 NSCLC; 22.6% with NCI-H522 lung. In addition, the growth is -12.7% (active) in the assay with A549/ATCC NSCLC; 79.9% in the assay with 786-0 renal; -8.35% (active) with COLO 205 colon; -2.59% (active) with DU-145 prostate; 33.2% in the assay with K-562 leukemia; 46.4% with MALME-3M melanoma. Further, the growth in the assay with MDA-MB-231 breast was 36.9%; in the assay on RXF 393 renal, -55% (active); with SF-268 CNS, 41.7%; in the assay with SF-295 CNS, 14.3%; with SF-539 CNS it was 44%; with UACC-257 melanoma, 52.5%. Further, the growth in the assay with M14 melanoma is 24.2%.
`COc1cccc(CNc2c3ccccc3nc3ccccc23)c1OC`: the growth was 32.4% in the assay with NCI-H23 lung; 51.6% with NCI-H226 lung; 51.2% in the assay on HOP-62 NSCLC; 11.6% with NCI-H460 lung; -2.4% (active) in the assay with HOP-92 NSCLC; 40.1% with NCI-H522 lung. Also, the growth with A549/ATCC NSCLC is 30.3%; in the assay with 786-0 renal it was 38.8%; in the assay with COLO 205 colon, 21.5%; in the assay with DU-145 prostate it was 41.7%; in the assay on K-562 leukemia, 15.5%; in the assay with MALME-3M melanoma, 50.6%. Also, the growth in the assay with MDA-MB-231 breast was 41.9%; in the assay on RXF 393 renal, 29.9%; with SF-268 CNS it was 61.7%; in the assay with SF-295 CNS, 33%; in the assay on SF-539 CNS it was 18.9%; in the assay with UACC-257 melanoma it was 54.8%. Also, the growth with M14 melanoma is 34.5%.
